# Test results reported in ChEMBL document CHEMBL1961873, “Compounds: GSK PKIS; Assays: Nanosyn kinase panel” (2012).
# Target: Tyrosine-protein kinase Lyn (Homo sapiens) (UniProt P07948)
# Details: at 0.1 µM
# Chain of Tyrosine-protein kinase Lyn (Homo sapiens) (P07948 2-512 limits assumed): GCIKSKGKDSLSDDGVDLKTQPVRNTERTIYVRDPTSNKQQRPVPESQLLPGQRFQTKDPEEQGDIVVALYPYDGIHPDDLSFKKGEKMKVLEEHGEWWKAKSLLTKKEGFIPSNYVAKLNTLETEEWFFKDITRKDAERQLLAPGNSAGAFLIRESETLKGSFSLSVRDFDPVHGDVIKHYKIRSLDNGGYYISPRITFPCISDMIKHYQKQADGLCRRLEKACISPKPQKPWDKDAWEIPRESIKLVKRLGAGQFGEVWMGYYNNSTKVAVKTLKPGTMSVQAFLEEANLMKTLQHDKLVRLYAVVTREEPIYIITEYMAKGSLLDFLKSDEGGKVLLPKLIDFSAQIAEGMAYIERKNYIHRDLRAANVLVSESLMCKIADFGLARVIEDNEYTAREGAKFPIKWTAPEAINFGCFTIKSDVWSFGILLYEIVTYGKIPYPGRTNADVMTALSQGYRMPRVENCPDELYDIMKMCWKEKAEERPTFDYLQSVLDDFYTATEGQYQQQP
row,SMILES,inhibition
1,Nc1nc(-c2cccc(Cl)c2)c(-c2ccc3ncccc3n2)s1,7.27%
2,CCn1c(-c2nonc2N)nc2c(C#CC(C)(C)O)nc(OC[C@H](N)c3ccccc3)cc21,4.19%
3,COc1cc(/C=N/Nc2ncnc3[nH]ncc23)ccc1O,16.8%
4,CC(=O)Nc1cccc(C#Cc2cncnc2Nc2ccc(OCc3cccc(F)c3)c(Cl)c2)c1,1.26%
5,N#Cc1c(NC(=O)c2ccc(F)cc2)sc2c1CCCC2,0.87%
6,Cc1cccc(Nc2ncc(-c3ccccc3)o2)c1,3.9%
7,O=C(O[C@H]1CN[C@H](C#Cc2cc3ncnc(Nc4ccc(Cc5ccccc5)cc4)c3s2)C1)N1CCOCC1,0.85%
8,COC(=O)c1sc(-n2cnc3cc(OC)c(OC)cc32)cc1OCc1ccccc1C(F)(F)F,9.46%
9,CN1CCC(n2cnc(-c3ccc(F)cc3)c2-c2ccnc(Nc3ccccc3)n2)CC1,4.88%
10,CNC(=O)c1cccc(C#Cc2cncnc2Nc2ccc(OCc3cccc(F)c3)c(Cl)c2)c1,3.69%
11,CS(=O)(=O)CCNCc1ccc(-c2ccc3ncnc(Nc4ccc(OCc5ccccc5)c(C(F)(F)F)c4)c3c2)o1,4.35%
12,Nc1ncc(-c2cccc(S(N)(=O)=O)c2)c2scc(-c3ccc(F)c(Cl)c3)c12,14%
13,CC(C)(CO)CNC(=O)c1ccc2c(c1)/C(=N/Nc1ccc(S(N)(=O)=O)cc1)C(=O)N2,-1.12%
14,CCCN1CCC(c2ccc(Nc3nc(Nc4cc(F)ccc4C(N)=O)c4cc[nH]c4n3)c(OC)c2)CC1,6.55%
15,CCn1c(-c2nonc2N)nc2cnc(Oc3cccc(NC(=O)c4ccc(N(C)C)cc4)c3)cc21,1.48%
16,Fc1ccc(-c2nn3ccccc3c2-c2ccncc2)cc1,0.64%
17,COc1ccc(-c2oc3ncnc(N)c3c2-c2ccc(NC(=O)Nc3cc(C(F)(F)F)ccc3F)cc2)cc1,48.4%

# Target: Tyrosine-protein kinase Lyn (Homo sapiens) (UniProt P07948)
# Details: at 1 µM
row,SMILES,inhibition
1,FC(F)(F)c1cccc(-c2nn3ncccc3c2-c2ccnc(Nc3ccc4c(c3)OCCO4)n2)c1,39.5%
2,O=C(Nc1n[nH]c2cc(-c3ccc(F)cc3)ccc12)C1CC1,5.51%
3,CN1CCC(n2cnc(-c3ccc(F)cc3)c2-c2ccnc(N)n2)CC1,10.1%
4,COc1ccc(-c2cc(-c3c[nH]nc3-c3ccccn3)ccn2)cc1,15.2%
5,COc1ccc(CNC(=O)c2ccc(-c3cc(-c4nnc(C)o4)ccc3C)cc2)cc1,7.5%
6,CCN(CC)S(=O)(=O)c1ccc(OC)c(Nc2ncc(-c3ccccc3)o2)c1,34.8%
7,CCOc1ccc2c(-c3ccnc(Nc4cccc(C(F)(F)F)c4)n3)cnn2n1,4.33%
8,COc1cccc(-c2c[nH]c3c(N/N=C/c4ccncc4)ncnc23)c1,83.3%
9,COc1cccc(-n2ncc3c(N/N=C/c4ccc(F)cc4)ncnc32)c1,48.7%
10,NS(=O)(=O)c1ccc(N/N=C2\C(=O)Nc3ccc4ncccc4c32)cc1,44.3%
11,Nc1nc(-c2ccc(F)cc2)c(-c2ccc3ncccc3n2)s1,39.4%
12,CNC(=O)c1cncc(/C=C/c2ccccc2Cl)c1,11.3%
13,COc1cc2c(cc1Nc1nc(Nc3ccsc3C(N)=O)c3cc[nH]c3n1)N(C(=O)CN(C)C)CCC2(C)C,4.24%
14,Fc1cccc(COc2ccc(Nc3ncnc4sc(-c5ccco5)cc34)cc2Cl)c1,4.38%
15,COc1ccc2[nH]c3c4[nH]c5ccc(OC)cc5c4c4c(c3c2c1)C(=O)NC4=O,35.3%
16,CNC(=O)c1cc(-c2ccc(F)cc2)cc(-c2ccc(S(=O)(=O)N3CCCC3)cc2)c1N,2.56%
17,Nc1nc(-c2cccc(Cl)c2)c(-c2ccc3ncccc3n2)s1,16.1%

row,SMILES,inhibition
1,CCn1c(-c2nonc2N)nc2c(C#CC(C)(C)O)nc(OC[C@H](N)c3ccccc3)cc21,4.52%
2,COc1cc(/C=N/Nc2ncnc3[nH]ncc23)ccc1O,63.9%
3,CC(=O)Nc1cccc(C#Cc2cncnc2Nc2ccc(OCc3cccc(F)c3)c(Cl)c2)c1,1.6%
4,N#Cc1c(NC(=O)c2ccc(F)cc2)sc2c1CCCC2,2.77%
5,Cc1cccc(Nc2ncc(-c3ccccc3)o2)c1,8.28%
6,O=C(O[C@H]1CN[C@H](C#Cc2cc3ncnc(Nc4ccc(Cc5ccccc5)cc4)c3s2)C1)N1CCOCC1,4.14%
7,COC(=O)c1sc(-n2cnc3cc(OC)c(OC)cc32)cc1OCc1ccccc1C(F)(F)F,19.6%
8,CN1CCC(n2cnc(-c3ccc(F)cc3)c2-c2ccnc(Nc3ccccc3)n2)CC1,23.3%
9,CNC(=O)c1cccc(C#Cc2cncnc2Nc2ccc(OCc3cccc(F)c3)c(Cl)c2)c1,5.89%
10,CS(=O)(=O)CCNCc1ccc(-c2ccc3ncnc(Nc4ccc(OCc5ccccc5)c(C(F)(F)F)c4)c3c2)o1,10.4%
11,Nc1ncc(-c2cccc(S(N)(=O)=O)c2)c2scc(-c3ccc(F)c(Cl)c3)c12,56.7%
12,CC(C)(CO)CNC(=O)c1ccc2c(c1)/C(=N/Nc1ccc(S(N)(=O)=O)cc1)C(=O)N2,9.87%
13,CCCN1CCC(c2ccc(Nc3nc(Nc4cc(F)ccc4C(N)=O)c4cc[nH]c4n3)c(OC)c2)CC1,11.2%
14,CCn1c(-c2nonc2N)nc2cnc(Oc3cccc(NC(=O)c4ccc(N(C)C)cc4)c3)cc21,1.6%
15,Fc1ccc(-c2nn3ccccc3c2-c2ccncc2)cc1,6.12%
16,COc1ccc(-c2oc3ncnc(N)c3c2-c2ccc(NC(=O)Nc3cc(C(F)(F)F)ccc3F)cc2)cc1,94.8%
